Holding throughout (assay): DAPPL (digital affinity profiling via proximity ligation, sequencing); 10 mM Tris-HCl pH 7.5, 50 mM NaCl, 1 mM DTT, 4% glycerol, room temperature, 30 min; GST-TFs on glutathione beads, 16-mer random dsDNA library, 0.1% formaldehyde crosslink after washing; high values mean tight binding
The target in test [1] is T1, FEV (Homo sapiens, UniProt Q99581 1-238).
T1 sequence: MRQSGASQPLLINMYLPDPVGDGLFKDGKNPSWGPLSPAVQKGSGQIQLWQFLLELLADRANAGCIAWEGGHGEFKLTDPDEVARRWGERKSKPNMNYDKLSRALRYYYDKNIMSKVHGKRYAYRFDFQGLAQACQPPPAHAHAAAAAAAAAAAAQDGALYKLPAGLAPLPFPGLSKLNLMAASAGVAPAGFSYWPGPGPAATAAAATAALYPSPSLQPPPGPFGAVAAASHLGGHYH
The note with it: protein: recombinant; tags: N-terminal GST; dsDNA, one strand shown. The method in brief: (§1)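 Binding signal is each hexamer's read frequency for a factor divided by its frequency in the tag-only sample. The factors were GST-fused human transcription factors from yeast, captured on glutathione beads, DNA-barcoded and pooled with that sample. Pools were incubated with 200 nmole of a random double-stranded 16-mer DNA library in Tris/NaCl/DTT/glycerol buffer at room temperature for 30 min, then washed, crosslinked with 0.1% formaldehyde, proximity-ligated with BsaI/T4 ligase (1 h, 37 °C), PCR-amplified and sequenced on an Illumina NextSeq500.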

Test [2] deals with ETV5 (Homo sapiens, UniProt P41161 1-510). As to conditions: protein: recombinant; tags: N-terminal GST; dsDNA, one strand shown. The method in brief: as §1
ETV5, sequence (P41161 whole entry): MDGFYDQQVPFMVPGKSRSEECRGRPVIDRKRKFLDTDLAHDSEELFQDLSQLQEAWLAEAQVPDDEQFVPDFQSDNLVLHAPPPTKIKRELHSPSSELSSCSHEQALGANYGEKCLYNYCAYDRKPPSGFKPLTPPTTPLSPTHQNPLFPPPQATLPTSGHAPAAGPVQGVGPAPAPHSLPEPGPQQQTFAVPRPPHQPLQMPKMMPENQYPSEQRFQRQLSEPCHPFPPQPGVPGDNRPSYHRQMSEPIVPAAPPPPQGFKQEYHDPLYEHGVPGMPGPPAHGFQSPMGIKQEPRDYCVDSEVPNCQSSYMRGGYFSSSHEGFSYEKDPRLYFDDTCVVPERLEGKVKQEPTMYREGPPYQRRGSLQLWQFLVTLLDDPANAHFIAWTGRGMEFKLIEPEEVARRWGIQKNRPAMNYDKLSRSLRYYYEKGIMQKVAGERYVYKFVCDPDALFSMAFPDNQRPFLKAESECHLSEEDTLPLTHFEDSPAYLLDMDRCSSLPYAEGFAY
Test [3] has as its target HSF1 (Homo sapiens, UniProt Q00613 1-529). The note with it: protein: recombinant; tags: N-terminal GST; chain copies: 3; dsDNA, one strand shown. In short, it runs like this: as §1
For test [4], the target named is T2, SPIC (Homo sapiens, UniProt Q8N5J4 1-248).
T2 sequence: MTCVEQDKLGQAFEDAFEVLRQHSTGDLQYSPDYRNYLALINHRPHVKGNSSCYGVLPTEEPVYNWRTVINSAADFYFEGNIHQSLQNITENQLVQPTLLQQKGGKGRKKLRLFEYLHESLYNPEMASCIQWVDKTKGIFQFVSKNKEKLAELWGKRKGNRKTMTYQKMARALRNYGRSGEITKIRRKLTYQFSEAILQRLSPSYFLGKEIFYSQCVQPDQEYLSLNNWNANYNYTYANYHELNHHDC
As to conditions: protein: recombinant; tags: N-terminal GST; dsDNA, one strand shown. In short, it runs like this: as §1

In test [5] the target is ELF4 (Homo sapiens, UniProt Q99607 1-663). The note with it: protein: recombinant; tags: N-terminal GST; dsDNA, one strand shown. The method in brief:
as §1

The target of test [6] is T3, ELK4 (Homo sapiens, UniProt P28324-2 1-405).
T3 sequence: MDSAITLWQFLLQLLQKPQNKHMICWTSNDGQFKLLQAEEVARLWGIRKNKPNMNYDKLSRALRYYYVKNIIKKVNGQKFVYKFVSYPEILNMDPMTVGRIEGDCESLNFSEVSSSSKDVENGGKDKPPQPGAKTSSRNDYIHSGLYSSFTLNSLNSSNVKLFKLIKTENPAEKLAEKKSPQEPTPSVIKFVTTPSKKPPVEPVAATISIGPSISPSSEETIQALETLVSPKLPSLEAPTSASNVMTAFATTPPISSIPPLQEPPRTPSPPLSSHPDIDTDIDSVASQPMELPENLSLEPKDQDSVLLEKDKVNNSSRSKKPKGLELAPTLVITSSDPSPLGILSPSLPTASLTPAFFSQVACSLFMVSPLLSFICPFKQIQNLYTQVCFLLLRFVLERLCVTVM
As to conditions: protein: recombinant; tags: N-terminal GST; dsDNA, one strand shown. In short, it runs like this:
as §1

Test [7] concerns the target T4, ETV2 (Homo sapiens, UniProt O00321 1-342).
T4 sequence: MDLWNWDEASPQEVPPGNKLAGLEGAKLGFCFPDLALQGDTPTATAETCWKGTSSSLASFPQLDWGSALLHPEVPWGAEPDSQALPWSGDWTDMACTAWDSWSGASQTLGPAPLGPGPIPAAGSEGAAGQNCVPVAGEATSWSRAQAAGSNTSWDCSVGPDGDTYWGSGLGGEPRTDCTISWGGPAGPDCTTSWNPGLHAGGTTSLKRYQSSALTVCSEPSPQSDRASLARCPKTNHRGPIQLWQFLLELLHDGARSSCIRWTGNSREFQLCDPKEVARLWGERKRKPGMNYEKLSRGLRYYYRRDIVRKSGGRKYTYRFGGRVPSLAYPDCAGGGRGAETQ
The note with it: protein: recombinant; tags: N-terminal GST; dsDNA, one strand shown. The method in brief:
as §1

In test [8] the target is T5, ELF3 (Homo sapiens, UniProt P78545 1-371).
T5 sequence: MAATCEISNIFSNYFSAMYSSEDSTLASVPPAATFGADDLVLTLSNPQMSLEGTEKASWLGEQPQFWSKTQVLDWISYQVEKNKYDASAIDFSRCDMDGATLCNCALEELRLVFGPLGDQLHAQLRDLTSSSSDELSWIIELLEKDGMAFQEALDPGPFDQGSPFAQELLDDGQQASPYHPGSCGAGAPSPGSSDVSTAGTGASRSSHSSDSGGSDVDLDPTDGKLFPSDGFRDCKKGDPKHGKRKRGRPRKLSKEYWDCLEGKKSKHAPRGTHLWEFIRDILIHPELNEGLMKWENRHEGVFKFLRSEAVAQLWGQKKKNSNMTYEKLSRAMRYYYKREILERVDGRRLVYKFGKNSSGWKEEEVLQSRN
The note with it: protein: recombinant; tags: N-terminal GST; dsDNA, one strand shown. The method in brief:
as §1

The target of test [9] is CRX (Homo sapiens, UniProt O43186 1-299). The note with it: protein: recombinant; tags: N-terminal GST; dsDNA, one strand shown. The method in brief:
as §1

In test [10] the target is ETV1 (Homo sapiens, UniProt P50549 1-477). The note with it: protein: recombinant; tags: N-terminal GST; dsDNA, one strand shown. In short, it runs like this:
as §1

Test [11] concerns the target T6, ERF (Homo sapiens, UniProt P50548 1-548).
T6 sequence: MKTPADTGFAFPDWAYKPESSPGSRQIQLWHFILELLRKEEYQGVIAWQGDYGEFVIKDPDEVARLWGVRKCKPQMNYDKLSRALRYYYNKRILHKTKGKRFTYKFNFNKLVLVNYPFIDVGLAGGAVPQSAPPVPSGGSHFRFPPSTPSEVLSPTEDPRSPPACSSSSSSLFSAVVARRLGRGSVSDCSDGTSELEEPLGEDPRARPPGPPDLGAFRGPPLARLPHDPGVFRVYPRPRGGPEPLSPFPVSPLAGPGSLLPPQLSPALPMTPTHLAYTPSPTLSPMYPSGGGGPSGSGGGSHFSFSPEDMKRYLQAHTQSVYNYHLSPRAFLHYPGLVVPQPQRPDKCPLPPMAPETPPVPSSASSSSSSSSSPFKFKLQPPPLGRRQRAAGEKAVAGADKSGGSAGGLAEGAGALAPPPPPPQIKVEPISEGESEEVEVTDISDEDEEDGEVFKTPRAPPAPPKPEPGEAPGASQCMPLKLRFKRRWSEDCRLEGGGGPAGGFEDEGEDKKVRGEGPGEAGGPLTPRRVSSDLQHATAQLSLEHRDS
The note with it: protein: recombinant; tags: N-terminal GST; dsDNA, one strand shown. In short, it runs like this: as §1

The target in test [12] is T7, ETV3L (Homo sapiens, UniProt Q6ZN32 1-361).
T7 sequence: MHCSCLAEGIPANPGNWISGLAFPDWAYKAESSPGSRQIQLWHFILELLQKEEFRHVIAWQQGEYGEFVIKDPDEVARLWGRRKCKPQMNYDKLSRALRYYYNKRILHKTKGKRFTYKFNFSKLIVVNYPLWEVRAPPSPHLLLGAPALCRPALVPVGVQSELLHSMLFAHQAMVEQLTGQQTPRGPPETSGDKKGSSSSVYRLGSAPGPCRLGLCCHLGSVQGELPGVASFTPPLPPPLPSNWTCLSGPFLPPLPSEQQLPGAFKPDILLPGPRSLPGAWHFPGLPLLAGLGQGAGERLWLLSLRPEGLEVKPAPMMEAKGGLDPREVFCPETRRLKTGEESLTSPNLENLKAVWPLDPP
As to conditions: protein: recombinant; tags: N-terminal GST; dsDNA, one strand shown. The method in brief:
as §1

Test [13] concerns the target T8, ETS2 (Homo sapiens, UniProt P15036 1-469).
T8 sequence: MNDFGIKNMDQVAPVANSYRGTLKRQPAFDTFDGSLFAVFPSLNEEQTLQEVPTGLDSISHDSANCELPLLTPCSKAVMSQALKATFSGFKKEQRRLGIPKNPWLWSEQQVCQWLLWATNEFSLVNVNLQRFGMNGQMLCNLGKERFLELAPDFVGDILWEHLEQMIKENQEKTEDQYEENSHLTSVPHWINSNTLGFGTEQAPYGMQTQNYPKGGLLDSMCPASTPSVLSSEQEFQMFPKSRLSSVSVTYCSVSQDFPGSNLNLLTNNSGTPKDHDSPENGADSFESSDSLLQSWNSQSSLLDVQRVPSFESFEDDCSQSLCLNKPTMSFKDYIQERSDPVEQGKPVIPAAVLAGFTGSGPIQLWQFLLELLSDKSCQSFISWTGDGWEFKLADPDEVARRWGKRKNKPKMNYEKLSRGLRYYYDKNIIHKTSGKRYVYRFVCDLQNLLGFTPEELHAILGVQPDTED
The note with it: protein: recombinant; tags: N-terminal GST; dsDNA, one strand shown. In short, it runs like this: as §1

The target of test [14] is T9, SPDEF (Homo sapiens, UniProt O95238 1-335).
T9 sequence: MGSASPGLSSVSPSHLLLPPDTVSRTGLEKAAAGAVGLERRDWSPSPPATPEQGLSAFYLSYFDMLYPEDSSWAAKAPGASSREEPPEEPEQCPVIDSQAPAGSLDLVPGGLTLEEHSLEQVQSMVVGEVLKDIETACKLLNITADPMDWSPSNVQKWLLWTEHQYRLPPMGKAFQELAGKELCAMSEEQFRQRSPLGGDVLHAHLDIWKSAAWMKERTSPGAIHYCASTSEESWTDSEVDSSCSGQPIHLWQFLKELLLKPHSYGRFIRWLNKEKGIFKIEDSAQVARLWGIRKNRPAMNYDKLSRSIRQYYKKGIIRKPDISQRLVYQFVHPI
As to conditions: protein: recombinant; tags: N-terminal GST; dsDNA, one strand shown. The method in brief:
as §1

The target of test [15] is T10, ETV7 (Homo sapiens, UniProt Q9Y603 1-341).
T10 sequence: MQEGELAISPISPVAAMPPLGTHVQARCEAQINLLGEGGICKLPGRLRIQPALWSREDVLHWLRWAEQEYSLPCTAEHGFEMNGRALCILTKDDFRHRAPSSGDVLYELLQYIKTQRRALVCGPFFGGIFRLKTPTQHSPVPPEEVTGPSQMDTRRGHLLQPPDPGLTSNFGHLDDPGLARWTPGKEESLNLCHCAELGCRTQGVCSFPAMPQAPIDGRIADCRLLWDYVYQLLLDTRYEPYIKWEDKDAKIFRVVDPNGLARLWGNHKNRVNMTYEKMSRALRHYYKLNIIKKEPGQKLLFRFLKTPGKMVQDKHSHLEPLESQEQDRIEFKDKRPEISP
The note with it: protein: recombinant; tags: N-terminal GST; dsDNA, one strand shown. In short, it runs like this: as §1

Test [16] concerns the target T11, ELF5 (Homo sapiens, UniProt Q9UKW6-2 1-255).
T11 sequence: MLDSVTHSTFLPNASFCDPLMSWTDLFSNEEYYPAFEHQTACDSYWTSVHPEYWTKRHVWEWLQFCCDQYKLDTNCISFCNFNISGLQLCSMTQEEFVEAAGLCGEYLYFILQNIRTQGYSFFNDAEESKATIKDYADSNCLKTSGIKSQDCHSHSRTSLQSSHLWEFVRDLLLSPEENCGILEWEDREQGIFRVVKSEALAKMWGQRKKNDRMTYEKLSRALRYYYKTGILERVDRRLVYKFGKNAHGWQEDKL
As to conditions: protein: recombinant; tags: N-terminal GST; dsDNA, one strand shown. In short, it runs like this: as §1

The target in test [17] is T12, ETV3 (Homo sapiens, UniProt P41162-2 1-143).
T12 sequence: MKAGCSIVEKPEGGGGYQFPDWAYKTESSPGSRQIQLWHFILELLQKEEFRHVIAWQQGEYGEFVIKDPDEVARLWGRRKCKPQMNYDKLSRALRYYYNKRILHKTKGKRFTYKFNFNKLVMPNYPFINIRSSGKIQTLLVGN
The note with it: protein: recombinant; tags: N-terminal GST; dsDNA, one strand shown. In short, it runs like this: as §1

The target in test [18] is ETV6 (Homo sapiens, UniProt P41212 1-452). As to conditions: protein: recombinant; tags: N-terminal GST; dsDNA, one strand shown. The method in brief: as §1
ETV6, sequence (P41212 whole entry): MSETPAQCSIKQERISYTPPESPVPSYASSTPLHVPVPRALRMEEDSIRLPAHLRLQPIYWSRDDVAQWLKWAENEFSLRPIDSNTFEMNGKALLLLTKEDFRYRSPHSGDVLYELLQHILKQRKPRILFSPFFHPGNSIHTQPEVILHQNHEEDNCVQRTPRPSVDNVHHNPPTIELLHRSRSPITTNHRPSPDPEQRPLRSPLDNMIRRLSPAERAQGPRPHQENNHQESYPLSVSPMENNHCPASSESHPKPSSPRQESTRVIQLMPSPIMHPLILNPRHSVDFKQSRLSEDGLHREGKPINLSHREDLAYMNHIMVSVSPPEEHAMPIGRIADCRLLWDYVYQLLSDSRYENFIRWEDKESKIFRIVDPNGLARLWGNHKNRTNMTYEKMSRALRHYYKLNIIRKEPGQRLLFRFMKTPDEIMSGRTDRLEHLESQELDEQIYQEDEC

We go through one sequence from publication PMC7862700, “An all-to-all approach to the identification of sequence-specific readers for epigenetic DNA modifications on cytosine”.

HSF1, sequence (Q00613 whole entry): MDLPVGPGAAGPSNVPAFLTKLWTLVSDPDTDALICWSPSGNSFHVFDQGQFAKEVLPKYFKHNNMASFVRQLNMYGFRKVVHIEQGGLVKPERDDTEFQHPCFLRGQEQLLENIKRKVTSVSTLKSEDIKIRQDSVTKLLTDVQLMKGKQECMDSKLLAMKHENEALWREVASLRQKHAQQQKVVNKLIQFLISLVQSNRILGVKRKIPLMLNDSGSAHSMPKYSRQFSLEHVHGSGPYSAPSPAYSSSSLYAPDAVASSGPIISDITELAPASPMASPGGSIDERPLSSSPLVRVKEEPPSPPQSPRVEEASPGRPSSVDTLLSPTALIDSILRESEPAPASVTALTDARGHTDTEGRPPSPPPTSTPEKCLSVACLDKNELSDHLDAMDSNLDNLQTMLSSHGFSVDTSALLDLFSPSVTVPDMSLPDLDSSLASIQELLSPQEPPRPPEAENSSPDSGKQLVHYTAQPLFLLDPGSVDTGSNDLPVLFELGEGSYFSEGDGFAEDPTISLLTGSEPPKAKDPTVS
CRX, sequence (O43186 whole entry): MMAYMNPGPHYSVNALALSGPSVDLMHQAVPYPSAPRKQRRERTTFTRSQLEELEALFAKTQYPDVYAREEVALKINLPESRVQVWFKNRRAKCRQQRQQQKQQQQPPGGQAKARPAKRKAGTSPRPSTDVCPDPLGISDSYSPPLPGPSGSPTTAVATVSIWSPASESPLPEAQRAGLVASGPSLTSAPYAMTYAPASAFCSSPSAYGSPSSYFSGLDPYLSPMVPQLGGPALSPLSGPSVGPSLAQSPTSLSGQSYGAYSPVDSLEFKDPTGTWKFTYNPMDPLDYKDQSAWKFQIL
ELF4, sequence (Q99607 whole entry): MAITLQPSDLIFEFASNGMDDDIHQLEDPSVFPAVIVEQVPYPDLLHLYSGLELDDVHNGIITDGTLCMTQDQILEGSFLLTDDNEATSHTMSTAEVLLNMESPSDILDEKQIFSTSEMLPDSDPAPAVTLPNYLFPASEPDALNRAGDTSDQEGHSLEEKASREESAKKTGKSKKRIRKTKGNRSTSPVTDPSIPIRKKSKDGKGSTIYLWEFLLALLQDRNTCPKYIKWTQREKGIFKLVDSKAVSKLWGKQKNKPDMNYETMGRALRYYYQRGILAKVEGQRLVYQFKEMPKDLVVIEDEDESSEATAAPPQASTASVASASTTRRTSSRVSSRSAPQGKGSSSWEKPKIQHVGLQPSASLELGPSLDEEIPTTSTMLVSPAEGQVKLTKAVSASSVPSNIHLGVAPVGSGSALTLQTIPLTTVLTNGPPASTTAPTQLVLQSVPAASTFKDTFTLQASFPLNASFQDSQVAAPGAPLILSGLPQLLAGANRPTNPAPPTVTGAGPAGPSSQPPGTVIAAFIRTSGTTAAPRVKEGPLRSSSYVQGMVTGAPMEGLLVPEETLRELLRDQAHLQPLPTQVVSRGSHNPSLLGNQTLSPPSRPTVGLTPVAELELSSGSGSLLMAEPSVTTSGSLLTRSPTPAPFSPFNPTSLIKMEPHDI
ETV1, sequence (P50549 whole entry): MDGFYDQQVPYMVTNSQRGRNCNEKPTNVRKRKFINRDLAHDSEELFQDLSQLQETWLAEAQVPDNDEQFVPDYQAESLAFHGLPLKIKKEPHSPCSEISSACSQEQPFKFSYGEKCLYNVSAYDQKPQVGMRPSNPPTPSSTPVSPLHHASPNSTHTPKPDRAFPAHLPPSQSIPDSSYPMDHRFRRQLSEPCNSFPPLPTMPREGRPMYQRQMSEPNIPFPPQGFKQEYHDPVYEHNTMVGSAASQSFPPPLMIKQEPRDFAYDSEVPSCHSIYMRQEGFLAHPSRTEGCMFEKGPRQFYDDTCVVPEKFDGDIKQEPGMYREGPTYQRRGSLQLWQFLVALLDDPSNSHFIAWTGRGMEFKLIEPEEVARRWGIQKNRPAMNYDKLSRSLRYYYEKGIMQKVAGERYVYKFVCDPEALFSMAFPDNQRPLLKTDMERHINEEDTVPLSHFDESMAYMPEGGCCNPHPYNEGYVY

As to CTTTGA, the binding signal in test [1] was 1.14 fold enrichment (6-mer frequency, TF over GST control); in test [2], 1.18 fold enrichment (6-mer frequency, TF over GST control); in test [3], 1.21 fold enrichment (6-mer frequency, TF over GST control); in [4] it was 1.4 fold enrichment (6-mer frequency, TF over GST control); in test [5], 1.24 fold enrichment (6-mer frequency, TF over GST control); in test [6] it was 1.41 fold enrichment (6-mer frequency, TF over GST control). The binding signal is 1.27 fold enrichment (6-mer frequency, TF over GST control) in test [7]; 1.16 fold enrichment (6-mer frequency, TF over GST control) in test [8]; 1.23 fold enrichment (6-mer frequency, TF over GST control) in test [9]; 1.21 fold enrichment (6-mer frequency, TF over GST control) in [10]; 1.18 fold enrichment (6-mer frequency, TF over GST control) in test [11]; 1.11 fold enrichment (6-mer frequency, TF over GST control) in [12]. Besides, the binding signal is 1.15 fold enrichment (6-mer frequency, TF over GST control) in test [13]; 1.1 fold enrichment (6-mer frequency, TF over GST control) in test [14]; 1.34 fold enrichment (6-mer frequency, TF over GST control) in test [15]; 1.16 fold enrichment (6-mer frequency, TF over GST control) in test [16]; 1.35 fold enrichment (6-mer frequency, TF over GST control) in [17]; 1.25 fold enrichment (6-mer frequency, TF over GST control) in [18].
